# Screens from PubChem.
# The list is not random: actives were taken first. Their share in the collection is about 3.8%.
# PAFAH1B2 FP inh – inhibitors of human PAFAH1B2 | recombinant PAFAH1B2, FP-rhodamine activity probe, fluorescence polarization | inhibition, % at 3.39 µM | actives 1.2% (n = 340,000);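 active = inhibition above the mean of all tested compounds plus 3 SD, cut at about 24% in these data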;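 note: 0% = enzyme with DMSO and 100% = wells lacking PAFAH1B2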
# Target sequence (P68402 whole entry, looked up): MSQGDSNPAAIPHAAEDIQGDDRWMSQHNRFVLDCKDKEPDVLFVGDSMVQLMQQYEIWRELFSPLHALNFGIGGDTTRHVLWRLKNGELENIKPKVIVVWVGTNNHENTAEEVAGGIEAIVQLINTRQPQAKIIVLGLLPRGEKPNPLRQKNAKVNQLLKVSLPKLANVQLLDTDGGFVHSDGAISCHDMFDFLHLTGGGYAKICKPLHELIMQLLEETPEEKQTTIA
# DSG3 Ab inh – inhibitors of pemphigus antibody binding to human desmoglein-3. DSG3-coupled beads, scFv-anti-DSG3-GFP binding, flow cytometry; stronger effect = lower value. binding (percent of control), % at 10 µM. actives 0.48% (n = 310,000). AID 588358;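 active = binding more than 3 SD below its plate's average and above zero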;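 note: hits lower antibody fragment binding to DSG3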
# M18AAP inhibitor – PfM18AAP enzyme inhibition; recombinant PfM18AAP, H-Glu-NHMec fluorogenic cleavage; inhibition, % at 7.35 µM; actives 1.2% (n = 290,000); AID 1822;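 active = inhibition above the campaign mean inhibition over all tested compounds plus 3 SD, cut at about 28% in these data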;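 note: 0% = plate median of test compound wells and 100% = 2 mM ZnCl2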
# PAFAH1B3 FP inh – inhibitors of human PAFAH1B3; Q15102; recombinant PAFAH1B3, FP-rhodamine probe, fluorescence polarization; inhibition, % at 3.39 µM; actives 0.28% (n = 340,000);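 active = inhibition above the screen-wide average of all tested compounds plus 3 SD, cut at about 25% in these data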;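 note: 0% = enzyme with DMSO only and 100% = wells lacking PAFAH1B3 protein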
# Target sequence (Q15102 whole entry, looked up): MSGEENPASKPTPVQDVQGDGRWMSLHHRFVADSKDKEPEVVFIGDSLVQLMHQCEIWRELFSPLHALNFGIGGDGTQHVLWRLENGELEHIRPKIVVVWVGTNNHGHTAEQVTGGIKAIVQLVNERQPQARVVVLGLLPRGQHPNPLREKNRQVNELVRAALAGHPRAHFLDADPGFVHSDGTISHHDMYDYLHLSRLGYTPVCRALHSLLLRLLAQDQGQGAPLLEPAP
# pPAFAH FP inh – inhibitors of human plasma PAF acetylhydrolase (pPAFAH). AID 463082. recombinant pPAFAH, FP-rhodamine probe fluorescence polarization. Q13093. actives 1.5% (n = 330,000). inhibition, % at 3.39 µM;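 active = inhibition above the mean inhibition across the screen plus 3 SD, cut at about 25% in these data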;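 note: inhibitors block binding of the rhodamine activity-based probe so polarization drops; 0% = enzyme with DMSO and 100% = wells lacking pPAFAH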
# PAFAH2 inh – PAFAH2 (human) inhibition; Q99487; recombinant PAFAH2, FP-rhodamine activity probe, fluorescence polarization; inhibition, % at 3.39 µM; actives 0.99% (n = 340,000);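 active = inhibition above the mean over all tested compounds plus 3 SD, cut at about 30% in these data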;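 note: inhibitors block probe labeling of enzyme so polarization drops; 0% = enzyme with DMSO and 100% = wells lacking PAFAH2 protein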
# An asterisk follows results filed as active; x = no result given.
SMILES,PAFAH1B2 FP inh,DSG3 Ab inh,M18AAP inhibitor,PAFAH1B3 FP inh,pPAFAH FP inh,PAFAH2 inh
CC1(C)NC(=O)N(CCCCOc2ccc(Br)cc2Cl)C1=O,24.2*,100.8,2.8,6.7,3.5,-5.3
COc1cccc(C(=O)OCC(=O)c2ccc(Br)s2)c1,-7.1,110.4,4.3,-5.0,14.3,45.9*
Cc1ccc(C)c(S(=O)(=O)Nc2cc(SCC(=O)O)c(O)c3ccccc23)c1,72.3*,x,2.7,51.0*,12.4,34.1*
COc1ccc(C(=O)OCC(=O)c2ccc(Br)s2)c(OC)c1,-0.6,100.0,x,0.1,6.1,30.3*
COc1cc(C(=O)O/N=C(\N)Cc2ccc([N+](=O)[O-])cc2)cc(OC)c1OC,x,107.3,-3.2,x,7.9,x
COc1ccc(S(=O)(=O)Nc2c(C)nn(C)c2C)cc1Br,2.3,x,x,6.9,3.9,-8.8
O[C@H]1C[C@H](c2ccccc2)N(Cc2cccs2)C[C@@H]1n1cc(-c2ccc(F)cc2)nn1,x,99.6,x,x,x,x
C=C1C(=O)[C@@]23[C@H](O)C[C@@H]4C(C)(C)CC[C@H](O)[C@]4(C)[C@@H]2C[C@H](O)[C@@H]1[C@H]3O,80.5*,98.8,-18.5,-5.0,2.1,-1.9
COc1ccc(-c2ccc(S(=O)(=O)N3CCCC3)cc2)cc1,4.7,101.3,-5.7,9.2,25.5*,-0.6
CC1=C(C(=O)N(C)C)CC(CC(=O)NCC2CCCCC2)C(=O)N1Cc1ccccc1 (stereo unspecified),x,106.2,x,x,x,x
Cc1ccc(F)cc1NC(=O)/C=C/c1ccc(S(=O)(=O)N2CCOCC2)cc1,1.3,115.7,x,5.5,3.3,-5.3
COc1ccc2nc(NC(=O)CSc3nc4cccnc4n3C)sc2c1,2.7,83.6*,-5.7,5.1,-0.7,0.5
COc1ccc(CNCC(O)COc2ccc(C(C)(C)c3ccccc3)cc2)cc1 (stereo unspecified),11.9,93.4,-0.4,-3.3,26.4*,1.8
N#CCCN(Cc1ccccc1)C(=O)c1cccs1,7.3,105.3,-3.7,0.3,-0.1,11.0
Cc1ccc(-c2nc(C)sc2CC(=O)OCC(=O)Nc2cccc([N+](=O)[O-])c2)cc1,5.9,100.4,-2.1,-1.8,9.9,3.2
CC(Sc1nncs1)C(=O)Nc1ccc(S(=O)(=O)Nc2ncccn2)cc1 (stereo unspecified),2.7,103.5,x,8.0,0.9,-5.2
O=C(NCc1ccccc1)C1CC(=O)N(c2ccc(OCC(=O)N3CCOCC3)cc2)C1 (stereo unspecified),5.4,92.8,-15.0,0.2,-3.7,-1.7
CSc1ncc(C(=O)O)n1-c1ccc(F)cc1,3.5,101.9,-3.9,5.3,-4.1,0.7
COc1cccc(NC(=O)Nc2cc(C(=O)O)ccc2N2CC3CC(C2)c2cccc(=O)n2C3)c1 (stereo unspecified),6.9,100.7,9.1,8.4,33.9*,8.5
CCC(C)[C@H](NC(=O)N1CC(=O)Nc2ccccc21)C(=O)N[C@H](C(=O)O)c1ccccc1 (stereo partly specified),5.3,105.9,-2.9,5.2,9.1,1.1
O=c1ccc(NS(=O)(=O)c2ccccc2)cn1Cc1ccc(Cl)c(Cl)c1,15.4,102.5,-4.1,9.0,25.8*,5.4
COc1ccc(CN2CCN(c3ccccc3OC)CC2)c(OC)c1,1.1,118.4,-1.9,2.2,-3.0,7.4
O=C1CC=Nc2ccc([N+](=O)[O-])cc21,x,96.9,x,x,x,x
O=C(O)c1cccc(Br)c1,1.3,102.2,x,2.9,x,-0.9
C=C(C)C(=O)Nc1cccc(C2=NOC3(C2)C[C@@H](C(N)=O)N(C(=O)/C=C/C=C/C)C3)c1 (stereo partly specified),-8.6,89.7*,x,1.1,3.1,5.6
SMILES,PAFAH1B2 FP inh,DSG3 Ab inh,M18AAP inhibitor,PAFAH1B3 FP inh,pPAFAH FP inh,PAFAH2 inh
NC(=S)n1[nH]c(-c2ccc([N+](=O)[O-])cc2)c(N=Nc2cccc([N+](=O)[O-])c2)c1=O,26.6*,100.6,9.5,19.3,x,38.6*
O=C(COc1ccccc1)Nc1nnc(S(=O)(=O)Nc2ccccc2)s1,6.8,100.8,-0.3,1.8,26.7*,10.8
O=C(COC(=O)c1sc2ccccc2c1Cl)NC1CCCCC1,0.4,107.9,-0.8,0.3,30.8*,-7.8
C[C@@H]1ON(C)[C@H]2C[C@H]3c4[nH]c5ccc(-c6ccc7c(c6)OCO7)cc5c4CCN3C(=O)[C@@H]12,x,102.7,x,x,x,x
CCN(CC)S(=O)(=O)c1ccc(N2CCOCC2)c(NS(=O)(=O)c2ccc(Cl)s2)c1,x,102.4,x,x,x,x
C/C(CC(=O)Nc1ccc(F)cc1)=N\NC(=O)c1ccccn1,1.9,96.8,4.5,3.1,2.9,0.1
CC(=O)C[C@H](O)CC(=O)[C@H]1OC(=O)CCCCCCCCc2ccccc21,37.2*,95.9,x,-10.3,-1.3,-5.8
O=C(OCC(=O)N1CCOCC1)c1cncc(Br)c1,x,101.9,x,x,x,x
Cc1c2ccccc2cc[n+]1CCCS(=O)(=O)[O-],-4.2,103.2,4.0,5.7,2.5,-6.1
CCn1nc(C)c([N+](=O)[O-])c1C(=O)NNC(=O)c1ccccc1Cl,6.7,104.3,-8.1,3.0,-0.2,-2.6
CC(C)(C)NC(=O)C1CCN(S(=O)(=O)c2ccc(Br)cc2)CC1,28.9*,99.8,-1.8,9.9,1.2,-2.5
Cc1ccc(N(CC(=O)NCC2CCCO2)C(=O)CCC(=O)Nc2cc(C)on2)cc1 (stereo unspecified),4.8,94.7,-0.3,4.2,3.1,9.3
CC(=O)Cc1nsc(NC(=O)c2ccc(COc3ccccc3)o2)n1,1.8,101.7,-5.6,-3.7,26.8*,-9.0
O=C(c1cc(-c2ccc(Br)cc2)nc2ccccc12)N1CCN(c2ccccc2O)CC1,1.1,108.1,x,-2.2,0.6,-2.4
CCCCSc1nnc(-c2ccc(NC(=O)CCc3ccccc3)cc2)n1C,1.6,-28.0*,-2.5,9.6,5.5,-0.8
O=C(COC(=O)c1ccc(S(=O)(=O)N2CCCC2)cc1)NCc1ccc(Cl)cc1,-2.8,70.6*,7.0,8.3,6.3,4.1
O=Nc1c(O)[nH]c2ccc(Cl)c(Cl)c12,27.5*,x,x,43.3*,x,31.3*
CCOC(=O)CSc1ncc(-c2ccc([N+](=O)[O-])cc2)[nH]1,-0.1,100.1,-3.5,2.2,31.4*,-1.6
Cc1ccc(SCCNC(=O)c2ccccc2F)cc1,25.4*,99.1,0.5,0.1,4.8,-5.5
Cc1cccc(OC(C)C(=O)N2CCCN(C)CC2)c1C (stereo unspecified),3.2,103.9,-0.5,10.6,-0.5,-0.1
CC(=O)Nc1ccc(NC(=O)COC(=O)c2ccc(Cl)nc2)cc1,-0.5,99.4,x,6.8,x,1.0
